Most compounds without a hit are left out; they make up all but 11% or so of the library.
Tau fluor cs: counter-screen for tau fibril formation inhibitors; tau K18 P301L Alexa594 fluorescence, heparin fibrillization; Potency, µM (titrated, usually from 57.7 µM); 0.93% of 280,000 active; AID 1463; note: nearly all actives have a fitted effect of over 55% in size
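Human K18 P301L tau (15 uM unlabeled plus 0.24 uM Alexa 594-labeled, final) in 100 mM sodium acetate pH 7 was mixed with compound and 20 uM heparin and incubated 6 hr at 37 C.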
FBPA coupling cs: counter-screen for Giardia aldolase inhibitors: coupling enzyme system. coupling enzyme system counterscreen, AmpLite Red fluorescence. activity change, negative = inhibition, % at 58.2 µM, hits read low. 0.67% of 290,000 active. AID 2472; in the data active = activity change below about -30%
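Fluorescence at 525 nm excitation and 598 nm emission measured inhibition of the coupled detection system without aldolase. Compounds (at 57.5 uM final) were preincubated 10 min at room temperature with coupling enzyme reagent before a 20 min substrate/AmpLite Red step.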
Tau fibril ThT: inhibitors of human tau fibril formation, thioflavin T binding; P10636; recombinant tau K18 P301L (four-repeat tau fragment), heparin-induced fibrillization, ThT fluorescence; Potency, µM (series often up to 57.4 µM), actives largely listed as inhibitors; 2.1% of 270,000 active; AID 1460; note: nearly all actives have a fitted effect of over 55% in size
Target sequence (P10636 561-689 P618L limits assumed): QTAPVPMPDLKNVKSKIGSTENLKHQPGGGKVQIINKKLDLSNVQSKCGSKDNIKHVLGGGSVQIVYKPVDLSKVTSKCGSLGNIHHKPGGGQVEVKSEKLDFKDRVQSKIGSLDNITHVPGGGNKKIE
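In this qHTS, human K18 P301L tau is incubated with compound and heparin for 6 hr at 37 C, and Thioflavin T fluorescence then reports fibril load.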
Sfp PPTase inh: Sfp phosphopantetheinyl transferase inhibition; Q9F4F7; Biochemical Sfp PPTase activity, qHTS; Potency, µM, usual class: inhibitors; 3.5% of 310,000 active;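 note: the enzyme is Sfp with the accession as filed and its product quenches rhodamine fluorescence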
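Compounds were incubated with enzyme (final 15 nM) for 15 min at room temperature before substrate addition started the reaction. Fluorescence at 525 nm excitation, 598 nm emission was recorded immediately and after 30 minutes.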
Tau fibril FP: blocks human tau fibril formation measured by polarization; P10636; K18 P301L tau heparin fibrillization, Alexa594 FP, 6 h; Potency, µM (doses to about 57.7 µM), actives largely listed as inhibitors; 0.39% of 280,000 active; AID 1468; note: nearly all actives have a fitted effect of over 55% in size
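Compound effects on tau fibrillization are measured by Alexa 594 fluorescence polarization (ex 555, em 632 nm). K18 P301L tau is used at 15 uM with 0.24 uM labeled tracer, and 20 uM heparin induces aggregation over 6 hr at 37 C.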
G9a block: G9a (human) methyltransferase inhibition; Q96KQ7; G9a H3K9 monomethylation, AlphaScreen, 2 h; Potency, µM (series often up to 102 µM), usual class: inhibitors; 8.8% of 350,000 active; AID 504332; note: nearly all actives have a fitted effect of over 75% in size
Target sequence (Q96KQ7 913-1193 limits assumed): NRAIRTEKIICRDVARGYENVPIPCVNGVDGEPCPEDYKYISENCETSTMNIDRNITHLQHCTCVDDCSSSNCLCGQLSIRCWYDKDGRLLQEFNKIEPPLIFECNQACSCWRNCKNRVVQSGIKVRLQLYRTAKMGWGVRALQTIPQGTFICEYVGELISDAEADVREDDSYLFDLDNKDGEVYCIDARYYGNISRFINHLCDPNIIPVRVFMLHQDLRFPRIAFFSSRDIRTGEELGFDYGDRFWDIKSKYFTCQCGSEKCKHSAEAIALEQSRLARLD
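Using a bead-based AlphaScreen, monomethylated H3K9 product from 2 h room-temperature reactions (G9a 20 nM, peptide 500 nM, SAM 20 uM) was detected with 0.5 ug/mL rabbit anti-H3K9me1 antibody.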
Large screens that a line does not name were inactive; ! = repeats disagree; [ ] = another dose, or the depositor's remark. Unless noted, calls come from the whole dose curve; as a rule, active = well fitted curve in the direction sought with a large enough effect; inconclusive = small, poorly fitted or top-dose-only effect, or another doubt; inactive = no such curve, though single readings can be large; an effect the other way counts as inactive or inconclusive.

CN1C(=O)/C(=C\c2ccc(Br)s2)C(=O)NC1=S	Sfp PPTase inh 40µM, G9a block 7.1µM (no result: Tau fluor cs, Tau fibril ThT, Tau fibril FP)
CCOc1ccccc1NC(=O)CCn1cccc1	G9a block inconclusive
COc1ccccc1N1C(=O)NC(=O)C2(Cc3cc(C)ccc3N(C)C2)C1=O (configuration not stated)	Tau fibril ThT inconclusive, G9a block 8.9µM
C[C@H](N)Cc1ccccc1	none (no result: Tau fluor cs, FBPA coupling cs, Tau fibril ThT, Tau fibril FP)
CCOC(=O)c1ncn2c1CN(C)C(=O)c1cc(N=[N+]=[N-])ccc1-2	none (no result: G9a block)
O=c1ccc2cc(O[C@H]3OC(CO)C(O)C(O)C3O)c(O)cc2o1 (some centres not stated)	none
O=C1NC(=S)NC(=O)C1=Cc1ccc(Br)s1	Sfp PPTase inh 16µM (no result: Tau fluor cs, Tau fibril ThT, Tau fibril FP, G9a block)
CCCCCCCCCC(CC)c1ccc(S(=O)(=O)O)cc1 (configuration not stated)	none (no result: Tau fluor cs, FBPA coupling cs, Tau fibril ThT, Tau fibril FP)
Cc1ccc2c(c1)CC1(CN2C)C(=O)NC(=O)N(c2cccc(C)c2C)C1=O (configuration not stated)	Tau fibril ThT inconclusive, G9a block 7.9µM
COc1cc(C=C(C#N)C#N)cc(O)c1O	Tau fibril ThT inconclusive, G9a block 2.5µM (no result: FBPA coupling cs, Sfp PPTase inh)
CCCCn1c(O)c(C=NCCN2CCCCC2)c(=O)[nH]c1=O	G9a block 79.4µM
COc1ccc(N2C(=O)CC(N3CC=C(c4ccccc4)CC3)C2=O)cc1 (configuration not stated)	Tau fibril ThT inconclusive, G9a block 10µM
N#CC(C#N)=Cc1ccc(O)c(O)c1	Tau fibril ThT 14µM!, Sfp PPTase inh 40µM, Tau fibril FP inconclusive, G9a block 8.4µM
Fc1ccc(CNCCc2ccc3c(c2)OCO3)cc1	G9a block 50µM (no result: Tau fluor cs, Tau fibril ThT, Tau fibril FP)
CCCCn1c(O)c(C(C)=NCCN2CCOCC2)c(=O)[nH]c1=O	G9a block 22.4µM
O=C1NC(c2cccnc2)Nc2sc3c(c21)CCCC3 (configuration not stated)	Tau fibril ThT inconclusive, Tau fibril FP inconclusive, G9a block inconclusive
CCN(CC)C(=O)c1ccc(NC(=O)CSc2nnnn2-c2cc(OC)ccc2OC)cc1	none
FC(F)(F)c1ccccc1CN1CCN(Cc2ccccc2)CC1	Sfp PPTase inh inconclusive, G9a block 3.16µM
CCCCn1c(O)c(C(CC)=NCCN2CCOCC2)c(=O)[nH]c1=O	Tau fibril ThT inconclusive, G9a block inconclusive
COc1cc2c(cc1OC)-c1c(OC)c(OC)c(OC)c3ccnc(c13)C2=O	Tau fibril ThT 10µM, G9a block inconclusive
CS/C(N)=C(C#N)/C(C#N)=C(\N)SC	Tau fibril ThT inconclusive, Sfp PPTase inh inconclusive, Tau fibril FP inconclusive, G9a block inconclusive
COc1ccc2c(c1)c(CCN)c(C)n2Cc1ccccc1	G9a block 39.8µM
CCOC(=O)c1cc(C)sc1/N=C/C1C(=O)NC(=S)NC1=O	Tau fibril ThT inconclusive, Sfp PPTase inh 20µM, G9a block 40µM
CCCn1cc2c3c(cccc31)C1CC(C)CN(C)C1C2 (configuration not stated)	G9a block inconclusive
CCCCn1c(O)c(C=NCCCN(CC)CC)c(=O)[nH]c1=O	none
CC(C)(O)C1C2OC(=O)C1[C@]1(O)CC3O[C@@]34C(=O)OC2[C@@]14C (some centres not stated)	none
Cc1ccc(CNC(=O)c2ccccc2NC(=O)c2nsc3ccccc23)cc1	Tau fibril FP inconclusive (no result: FBPA coupling cs, Sfp PPTase inh)
CC1(C)Cc2c(sc3c2C(=O)NC(c2cccnc2)N3)CO1 (configuration not stated)	Tau fibril ThT inconclusive, Sfp PPTase inh 40µM, G9a block inconclusive
N#CC(O[C@@H]1OC(COC2OC(CO)C(O)C(O)[C@@H]2O)C(O)C(O)C1O)c1ccccc1 (some centres not stated)	none
CC(C)CCNC(=O)c1c(N)n(CC2CCCO2)c2nc3ccccc3nc12 (configuration not stated)	Tau fluor cs inconclusive, FBPA coupling cs -42, Tau fibril ThT inconclusive
Cc1ccc(N2C(=O)CC(=O)NC2=O)cc1Cl	none (no result: Tau fluor cs, Tau fibril ThT, Tau fibril FP, G9a block)

Source: PubChem (National Center for Advancing Translational Sciences (NCATS))
